Source: ChEMBL document CHEMBL4513216, “Probing the Open Global Health Chemical Diversity Library for Multistage-Active Starting Points for Next-Generation Antimalarials” (ACS Infect Dis, 2020)
Among all 69,000 compounds or so, about 8,600 (12%) showed an effect of 50% or more. Many of the other results were omitted from the sample, so strong results are more common in it than they were.

test system: Plasmodium berghei; assay: Screen against P. berghei liver stage (PbLuc), transformed with Luciferase, at 10uM; type: functional, HepG2; conditions: tested at 10 uM

Structure (SMILES)	INHIBITION [%]
CC(=O)NCC(=O)NC1CCc2nccn2C1 (stereo not given)	40.6
CCOCCCNc1nc(O)cc(C2CC(=O)N(C)C2)n1 (stereo not given)	56.9
O=C1NCCN1CCNc1cc(-c2ccccc2)nc2ccnn12	-39.2
COc1ccccc1NC(=O)CSC1CCc2ccccc2NC1=O (stereo not given)	10.8
Cc1noc(CN2CCC(Cc3ccc(F)cc3)CC2)n1	57.2
Nc1nc(CNc2ncnc3c2CCN(Cc2ccoc2)CC3)cs1	51.8
CCn1c(CN(C)Cc2cnc(C)s2)nc2c(F)cccc21	37.8
NC(=O)c1cc2c(nc1Oc1ccc(CN3CCCC3)cc1F)CCC2	67
Cc1nc(C2CCN(C(=O)COC(C)C)CC2)cc(N2CCOCC2)n1	3.96
Cn1cc(CN2CCc3c(nnn3C)C2COCc2ccccc2)cn1 (stereo not given)	-90.3
c1ccc(CNC2CCc3ncnn3C2)nc1 (stereo not given)	-0.847
Cc1cc(Oc2ccccc2)nc(C2CCN(CCO)CC2)n1	24.15
Cc1noc(CC2CCN(C(=O)C(c3ccccc3C)N(C)C)CC2)n1 (stereo not given)	-21.1
Cc1ccc(-c2nc(CNC3CCc4ncnn4C3)cs2)cc1 (stereo not given)	47.55
c1ccc2nc(CN3CCCC3c3noc(C4CC4)n3)ccc2c1 (stereo not given)	54.7
Cc1nnc(NC(=O)NCc2ccoc2)s1	-19.9
Cc1ccccc1-c1noc(CN2CCOC(Cn3cccn3)C2)n1 (stereo not given)	23.95
CCS(=O)(=O)N1CC[C@@H]2[C@H](CC1)N(Cc1cccc(C)n1)CCS2(=O)=O	49.7

Structure (SMILES)	INHIBITION [%]
NC(=O)NC(=O)CCn1ccc(-c2ccc(F)cc2)n1	16.2
CCN1CCN(CCCNC(=O)c2cc3ccc(C)cc3nc2C)CC1	37.2
NC(=O)CCc1cccc(C2CCNCC2)n1	6.26
Cn1cnc2cc(C(=O)NS(=O)(=O)c3ccc(F)cc3)ccc21	28.4
CCC1CCCCN1C(=O)Cn1cnc(C#N)n1 (stereo not given)	47.9
CCn1nc(C)cc1C(=O)OCCNC(=O)c1ccccc1	-1.95
CN(C)C(=O)c1cccc(CNc2ccc(C#N)cn2)c1	73.8
CCc1cc(N2CCC(NCCc3ccc(C)o3)CC2)nc(C)n1	21.3
COc1cccc(CC(=O)N2CC[C@H]3[C@@H]2CCC(=O)N3C)c1	-3.51
Clc1cccc(C(CNc2ncccn2)N2CCOCC2)c1 (stereo not given)	-14.5
O=C(CN1CCN(CC2CCOc3ccccc3C2)CC1)N1CCCC1 (stereo not given)	16.1
O=C(CC1CCCCC1)N1CCC(c2ncc3c(n2)CCNC3)CC1	47.2
Cc1n[nH]c(C)c1CCC(=O)N(C)Cc1cn[nH]c1-c1ccc(F)cc1	11.8
N#Cc1cccnc1N1CCCC(CO)(CCOc2ccccc2)C1 (stereo not given)	23.8
COc1ccc(Oc2ncccc2C(F)(F)F)cc1CN1CCCC1	66.6
CCc1ccc(S(=O)(=O)NCC2CCN(c3cnccn3)CC2)s1	83
CC(C)COCCNC(=O)NC1CCCN(c2cnn(C)c2)C1 (stereo not given)	-49.3
